Test results: the supplement of paper PMC12350171
Structures can show the parent of a compound that is named as a salt. A number with no mark means an inactive call.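 How the source made its calls: active = AUC significantly below DMSO controls by Student t-fit with adjusted P under 0.01; inactive = not significantly reduced.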

system: Haemophilus parainfluenzae; assay: growth AUC normalised to DMSO control (fraction of control); higher = less growth inhibition, active = hit call of the paper; details: 20 µM
Outline: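 For the AUC endpoint, growth curves were integrated by the trapezoidal rule up to the exponential-to-stationary transition and normalised to DMSO controls on the same plate. The curves came from OD578 readings taken hourly for 24 h, in three biological replicates. Pathogens had been passaged anaerobically twice and inoculated at an OD578 of 0.01 into pre-reduced mGAM plates carrying 20 μM compound and 1% DMSO, sealed with breathable membranes. Medium for Haemophilus parainfluenzae also contained hemin and NAD.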

| SMILES | growth AUC normalised to DMSO control |
| --- | --- |
| CC[C@H](C)[C@H]1O[C@]2(C=C[C@@H]1C)C[C@@H]1C[C@@H](C/C=C(\C)[C@@H](O[C@H]3C[C@H](OC)[C@@H](O[C@H]4C[C@H](OC)[C@@H](O)[C@H](C)O4)[C@H](C)O3)[C@@H](C)/C=C/C=C3\CO[C@@H]4[C@H](O)C(C)=C[C@@H](C(=O)O1)[C@]34O)O2.CO[C@H]1C[C@H](O[C@H]2[C@H](C)O[C@@H](O[C@@H]3/C(C)=C/C[C@@H]4C[C@@H](C[C@]5(C=C[C@H](C)[C@@H](C(C)C)O5)O4)OC(=O)[C@@H]4C=C(C)[C@@H](O)[C@H]5OC/C(=C\C=C\[C@@H]3C)[C@]54O)C[C@@H]2OC)O[C@@H](C)[C@@H]1O [Avermectin B1] | 0.997 |
| N=C(N)N1CCc2ccccc2C1 [Debrisoquin sulfate] | 0.978 |
| O=C1O[C@H]([C@@H](O)CO)C(O)=C1O [Ascorbic acid] | 1.06 |
| CC(C)NCC(O)c1cc(O)cc(O)c1 (stereo not given) [Metaproterenol sulfate] | 0.99 |
| CC(N)C12CC3CC(CC(C3)C1)C2 (stereo not given) [Rimantadine hydrochloride] | 0.933 |
| CCC1(C)CC(=O)NC1=O (stereo not given) [Ethosuximide] | 1.06 |
| CN1Cc2c(N)cccc2C(c2ccccc2)C1 (stereo not given) [Nomifensine maleate] | 0.915 |
| CCN(CC)CCNC(=O)c1ccc(N)cc1 [Procainamide hydrochloride] | 0.983 |
| CC(=O)O[C@H]1C[C@@]2(C)[C@@H](C[C@@H](O)[C@H]3[C@@]4(C)CC[C@@H](O)[C@@H](C)[C@@H]4CC[C@@]32C)/C1=C(\CCC=C(C)C)C(=O)O [Fusidic acid sodium salt] | 0.345 (active) |
| CCC1(c2ccccc2)C(=O)NCNC1=O [Primidone] | 0.953 |
| CN(C)CCC=C1c2ccccc2COc2ccccc21 [Doxepin hydrochloride] | 0.972 |
| CNCC(O)c1ccc(O)c(O)c1 (stereo not given) [Racepinephrine hydrochloride] | 1.06 |
| NS(=O)(=O)c1cc2c(cc1Cl)N=C(CSCc1ccccc1)NS2(=O)=O [Benzthiazide] | 0.987 |
| N[C@@H](Cc1ccc(O)c(O)c1)C(=O)O [Levodopa] | 1.02 |
| CO[C@@]1(NC(=O)C2SC(=C(C(N)=O)C(=O)O)S2)C(=O)N2C(C(=O)O)=C(CSc3nnnn3C)CS[C@@H]21 (stereo not given in full) [Cefotetan] | 0.0395 (active) |
| CN(C)CCCSC(=N)N [Dimaprit dihydrochloride] | 1.01 |
| CN(C)CCCOc1nn(Cc2ccccc2)c2ccccc12 [Benzydamine hydrochloride] | 0.964 |
| CC1=C(/C=C/C(C)=C/C=C/C(C)=C\C(=O)O)C(C)(C)CCC1 [Isotretinoin] | 1.02 |
| Cc1c(N)c(=O)n(-c2ccccc2)n1C [Ampyrone] | 1 |
| CC(C)OC(=O)C(C)(C)Oc1ccc(C(=O)c2ccc(Cl)cc2)cc1 [Fenofibrate] | 0.961 |
| CN(C)CC/C=C1/c2ccccc2Sc2ccc(Cl)cc21 [Chlorprothixene hydrochloride] | 0.887 |
| CC(CN(C)C)CN1c2ccccc2CCc2ccccc21 (stereo not given) [Trimipramine maleate salt] | 1.07 |
| CNCCCC12CCC(c3ccccc31)c1ccccc12 [Maprotiline hydrochloride] | 0.979 |
| CC(N)(Cc1ccc(O)c(O)c1)C(=O)O (stereo not given) [(L) Methyldopa] | 1.04 |
| OCCN1CCN(CCCN2c3ccccc3C=Cc3ccccc32)CC1 [Opipramol dihydrochloride] | 0.911 |
| NS(=O)(=O)c1cc(C(=O)O)c(NCc2ccco2)cc1Cl [Furosemide] | 1 |
| CCc1ccc(CCOc2ccc(CC3SC(=O)NC3=O)cc2)nc1 (stereo not given) [Pioglitazone] | 0.955 |
| Nc1nc(NC2CC2)c2ncn([C@H]3C=C[C@@H](CO)C3)c2n1 [Abacavir sulfate] | 0.979 |
| NS(=O)(=O)c1cc2c(cc1Cl)NC(C(Cl)Cl)NS2(=O)=O (stereo not given) [Trichlormethiazide] | 1.01 |
| CCN[C@H]1CN(CCCOC)S(=O)(=O)c2sc(S(N)(=O)=O)cc21 [Brinzolamide] | 0.946 |
